According to the supplement of paper PMC11732987, “Enantioselective OTUD7B fragment discovery through chemoproteomics screening and high-throughput optimisation” (Communications Chemistry, 2025):

Experiments:
Assay in all cases: log2 ratio of Biotin-Ahx-Ub-VS probe labelling (fragment/DMSO); higher = less target engagement (more negative = stronger competition), active = hit call of the paper (q ≤ 0.05, log2 ratio ≤ -1)
Settings in all cases: compound concentration: 200 uM; treatment time: 3 h
[1] = target: USP9X (UniProt Q93008)
In short: (§1)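 Labelled DUBs from HEK293T lysate were NeutrAvidin-enriched, digested with LysC and trypsin, and run by diaPASEF LC-MS/MS. Before that, each 495 µg sample in Tris/CHAPS/IGEPAL buffer with protease inhibitors was treated in triplicate with fragment at 200 µM or vehicle for 3 h, then with Biotin-Ahx-Ub-VS at 0.5 µM final for 1 h. Values are average log2 ratios of fragment over vehicle by unpaired t-test, based on global-median-normalised Spectronaut label-free quantities from proteins with ≥2 unique peptides.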

[2] = target: UniProt O00487
In short: as §1

[3] = target: UniProt O00507
In short: as §1

[4] = target: UniProt P51784
In short: as §1

[5] = target: T1, UniProt Q5T2D3
T1 sequence (whole entry): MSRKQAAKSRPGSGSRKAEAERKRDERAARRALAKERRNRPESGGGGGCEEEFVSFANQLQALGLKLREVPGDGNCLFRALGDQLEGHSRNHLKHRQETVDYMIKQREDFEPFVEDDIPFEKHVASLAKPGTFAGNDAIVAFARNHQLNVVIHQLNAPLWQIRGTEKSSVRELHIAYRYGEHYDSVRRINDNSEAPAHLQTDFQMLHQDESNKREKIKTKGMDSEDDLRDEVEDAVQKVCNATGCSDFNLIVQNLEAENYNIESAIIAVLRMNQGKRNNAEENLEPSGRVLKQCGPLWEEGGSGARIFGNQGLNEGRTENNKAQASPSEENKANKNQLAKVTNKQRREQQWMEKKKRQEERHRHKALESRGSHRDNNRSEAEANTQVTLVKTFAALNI
In short: as §1

[6] = target: T2, UniProt Q8TE49
T2 sequence (whole entry): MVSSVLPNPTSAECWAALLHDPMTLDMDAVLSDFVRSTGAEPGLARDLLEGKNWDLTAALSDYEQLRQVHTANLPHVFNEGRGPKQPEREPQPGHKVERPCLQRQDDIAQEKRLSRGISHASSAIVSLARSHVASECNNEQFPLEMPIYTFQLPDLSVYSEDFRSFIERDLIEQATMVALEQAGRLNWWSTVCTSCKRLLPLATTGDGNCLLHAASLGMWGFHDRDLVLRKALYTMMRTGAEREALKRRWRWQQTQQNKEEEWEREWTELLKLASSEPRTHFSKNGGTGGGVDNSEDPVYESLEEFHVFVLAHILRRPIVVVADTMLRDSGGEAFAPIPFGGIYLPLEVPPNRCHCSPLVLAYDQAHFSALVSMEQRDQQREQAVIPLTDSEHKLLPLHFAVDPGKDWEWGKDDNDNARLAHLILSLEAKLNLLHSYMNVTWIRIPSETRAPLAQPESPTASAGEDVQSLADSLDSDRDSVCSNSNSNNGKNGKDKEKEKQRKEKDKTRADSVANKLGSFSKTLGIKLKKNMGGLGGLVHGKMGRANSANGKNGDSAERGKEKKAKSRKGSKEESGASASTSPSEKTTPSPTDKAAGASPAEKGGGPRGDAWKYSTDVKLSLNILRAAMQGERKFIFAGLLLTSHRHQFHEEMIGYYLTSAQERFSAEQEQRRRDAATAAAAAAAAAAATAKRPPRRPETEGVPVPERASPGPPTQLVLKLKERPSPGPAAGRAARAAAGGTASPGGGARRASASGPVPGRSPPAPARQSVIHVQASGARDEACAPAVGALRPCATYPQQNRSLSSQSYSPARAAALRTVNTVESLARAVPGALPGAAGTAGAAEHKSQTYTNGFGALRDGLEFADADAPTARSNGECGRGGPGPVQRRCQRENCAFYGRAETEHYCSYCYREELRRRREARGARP
In short: as §1

[7] = target: T3, UniProt Q9P2H5
T3 sequence (whole entry): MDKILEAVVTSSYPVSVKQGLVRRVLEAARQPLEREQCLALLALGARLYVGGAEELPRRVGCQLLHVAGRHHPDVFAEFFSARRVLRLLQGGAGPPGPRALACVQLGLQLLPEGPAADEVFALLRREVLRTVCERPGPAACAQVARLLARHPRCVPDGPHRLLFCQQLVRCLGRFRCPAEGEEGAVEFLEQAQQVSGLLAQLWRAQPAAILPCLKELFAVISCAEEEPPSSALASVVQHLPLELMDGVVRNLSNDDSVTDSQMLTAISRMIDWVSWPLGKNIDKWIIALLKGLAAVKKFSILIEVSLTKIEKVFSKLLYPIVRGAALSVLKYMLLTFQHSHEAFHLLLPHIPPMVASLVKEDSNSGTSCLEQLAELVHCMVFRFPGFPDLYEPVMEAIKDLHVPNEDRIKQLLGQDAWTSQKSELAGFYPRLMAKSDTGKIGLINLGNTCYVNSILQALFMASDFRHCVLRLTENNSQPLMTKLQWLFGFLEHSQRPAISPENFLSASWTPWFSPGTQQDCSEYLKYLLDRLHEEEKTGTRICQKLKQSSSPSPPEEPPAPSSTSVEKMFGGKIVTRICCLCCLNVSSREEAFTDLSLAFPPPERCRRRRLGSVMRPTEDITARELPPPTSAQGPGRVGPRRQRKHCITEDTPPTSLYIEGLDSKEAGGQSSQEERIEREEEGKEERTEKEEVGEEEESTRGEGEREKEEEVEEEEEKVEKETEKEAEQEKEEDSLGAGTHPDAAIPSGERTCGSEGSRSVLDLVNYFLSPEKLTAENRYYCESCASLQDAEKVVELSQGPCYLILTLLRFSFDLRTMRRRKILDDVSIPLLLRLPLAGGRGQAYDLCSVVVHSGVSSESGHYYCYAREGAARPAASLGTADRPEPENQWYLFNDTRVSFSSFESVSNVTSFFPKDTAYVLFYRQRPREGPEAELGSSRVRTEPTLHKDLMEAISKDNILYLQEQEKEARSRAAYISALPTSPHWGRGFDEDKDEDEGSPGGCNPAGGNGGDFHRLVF
In short: as §1

[8] = target: T4, UniProt Q9UGI0
T4 sequence (whole entry): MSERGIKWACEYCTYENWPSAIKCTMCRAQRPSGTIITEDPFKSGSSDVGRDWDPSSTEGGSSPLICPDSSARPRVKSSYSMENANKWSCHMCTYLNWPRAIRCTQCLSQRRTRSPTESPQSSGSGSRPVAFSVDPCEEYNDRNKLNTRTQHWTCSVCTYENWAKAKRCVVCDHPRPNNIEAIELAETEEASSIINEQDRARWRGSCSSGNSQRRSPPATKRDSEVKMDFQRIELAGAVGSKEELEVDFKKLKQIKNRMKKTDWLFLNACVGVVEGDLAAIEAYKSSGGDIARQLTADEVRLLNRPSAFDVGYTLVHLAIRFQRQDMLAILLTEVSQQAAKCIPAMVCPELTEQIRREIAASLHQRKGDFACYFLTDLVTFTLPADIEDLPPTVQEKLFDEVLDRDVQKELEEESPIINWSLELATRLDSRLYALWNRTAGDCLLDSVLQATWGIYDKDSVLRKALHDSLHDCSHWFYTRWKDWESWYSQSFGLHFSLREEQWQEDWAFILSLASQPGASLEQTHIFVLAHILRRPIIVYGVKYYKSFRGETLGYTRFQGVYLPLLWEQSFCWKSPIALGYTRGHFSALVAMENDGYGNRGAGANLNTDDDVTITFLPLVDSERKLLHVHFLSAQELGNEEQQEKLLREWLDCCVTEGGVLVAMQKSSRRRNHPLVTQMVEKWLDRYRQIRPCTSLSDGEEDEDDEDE
In short: as §1

[9] = target: T5, YOD1 (UniProt Q5VVQ6)
T5 sequence (whole entry): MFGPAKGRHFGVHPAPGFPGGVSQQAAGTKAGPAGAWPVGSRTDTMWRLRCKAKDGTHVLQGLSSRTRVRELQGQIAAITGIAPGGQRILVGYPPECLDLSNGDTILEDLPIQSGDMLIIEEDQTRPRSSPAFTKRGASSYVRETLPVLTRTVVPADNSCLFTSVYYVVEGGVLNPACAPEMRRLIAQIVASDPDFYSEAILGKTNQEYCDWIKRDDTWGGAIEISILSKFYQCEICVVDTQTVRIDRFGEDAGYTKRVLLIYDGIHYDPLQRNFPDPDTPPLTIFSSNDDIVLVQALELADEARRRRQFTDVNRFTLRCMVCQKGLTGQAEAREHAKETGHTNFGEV
In short: as §1

Measured: log2 ratio of Biotin-Ahx-Ub-VS probe labelling

UniProt O00487, sequence (O00487 whole entry): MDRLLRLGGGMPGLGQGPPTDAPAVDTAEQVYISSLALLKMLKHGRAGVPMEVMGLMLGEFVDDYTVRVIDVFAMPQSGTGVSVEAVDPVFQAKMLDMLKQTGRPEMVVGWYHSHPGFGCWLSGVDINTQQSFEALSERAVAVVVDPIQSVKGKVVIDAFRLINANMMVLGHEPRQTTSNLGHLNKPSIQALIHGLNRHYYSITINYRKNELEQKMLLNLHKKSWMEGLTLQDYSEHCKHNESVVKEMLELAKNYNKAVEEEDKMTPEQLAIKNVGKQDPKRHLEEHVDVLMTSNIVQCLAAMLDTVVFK
UniProt O00507, sequence (O00507 whole entry): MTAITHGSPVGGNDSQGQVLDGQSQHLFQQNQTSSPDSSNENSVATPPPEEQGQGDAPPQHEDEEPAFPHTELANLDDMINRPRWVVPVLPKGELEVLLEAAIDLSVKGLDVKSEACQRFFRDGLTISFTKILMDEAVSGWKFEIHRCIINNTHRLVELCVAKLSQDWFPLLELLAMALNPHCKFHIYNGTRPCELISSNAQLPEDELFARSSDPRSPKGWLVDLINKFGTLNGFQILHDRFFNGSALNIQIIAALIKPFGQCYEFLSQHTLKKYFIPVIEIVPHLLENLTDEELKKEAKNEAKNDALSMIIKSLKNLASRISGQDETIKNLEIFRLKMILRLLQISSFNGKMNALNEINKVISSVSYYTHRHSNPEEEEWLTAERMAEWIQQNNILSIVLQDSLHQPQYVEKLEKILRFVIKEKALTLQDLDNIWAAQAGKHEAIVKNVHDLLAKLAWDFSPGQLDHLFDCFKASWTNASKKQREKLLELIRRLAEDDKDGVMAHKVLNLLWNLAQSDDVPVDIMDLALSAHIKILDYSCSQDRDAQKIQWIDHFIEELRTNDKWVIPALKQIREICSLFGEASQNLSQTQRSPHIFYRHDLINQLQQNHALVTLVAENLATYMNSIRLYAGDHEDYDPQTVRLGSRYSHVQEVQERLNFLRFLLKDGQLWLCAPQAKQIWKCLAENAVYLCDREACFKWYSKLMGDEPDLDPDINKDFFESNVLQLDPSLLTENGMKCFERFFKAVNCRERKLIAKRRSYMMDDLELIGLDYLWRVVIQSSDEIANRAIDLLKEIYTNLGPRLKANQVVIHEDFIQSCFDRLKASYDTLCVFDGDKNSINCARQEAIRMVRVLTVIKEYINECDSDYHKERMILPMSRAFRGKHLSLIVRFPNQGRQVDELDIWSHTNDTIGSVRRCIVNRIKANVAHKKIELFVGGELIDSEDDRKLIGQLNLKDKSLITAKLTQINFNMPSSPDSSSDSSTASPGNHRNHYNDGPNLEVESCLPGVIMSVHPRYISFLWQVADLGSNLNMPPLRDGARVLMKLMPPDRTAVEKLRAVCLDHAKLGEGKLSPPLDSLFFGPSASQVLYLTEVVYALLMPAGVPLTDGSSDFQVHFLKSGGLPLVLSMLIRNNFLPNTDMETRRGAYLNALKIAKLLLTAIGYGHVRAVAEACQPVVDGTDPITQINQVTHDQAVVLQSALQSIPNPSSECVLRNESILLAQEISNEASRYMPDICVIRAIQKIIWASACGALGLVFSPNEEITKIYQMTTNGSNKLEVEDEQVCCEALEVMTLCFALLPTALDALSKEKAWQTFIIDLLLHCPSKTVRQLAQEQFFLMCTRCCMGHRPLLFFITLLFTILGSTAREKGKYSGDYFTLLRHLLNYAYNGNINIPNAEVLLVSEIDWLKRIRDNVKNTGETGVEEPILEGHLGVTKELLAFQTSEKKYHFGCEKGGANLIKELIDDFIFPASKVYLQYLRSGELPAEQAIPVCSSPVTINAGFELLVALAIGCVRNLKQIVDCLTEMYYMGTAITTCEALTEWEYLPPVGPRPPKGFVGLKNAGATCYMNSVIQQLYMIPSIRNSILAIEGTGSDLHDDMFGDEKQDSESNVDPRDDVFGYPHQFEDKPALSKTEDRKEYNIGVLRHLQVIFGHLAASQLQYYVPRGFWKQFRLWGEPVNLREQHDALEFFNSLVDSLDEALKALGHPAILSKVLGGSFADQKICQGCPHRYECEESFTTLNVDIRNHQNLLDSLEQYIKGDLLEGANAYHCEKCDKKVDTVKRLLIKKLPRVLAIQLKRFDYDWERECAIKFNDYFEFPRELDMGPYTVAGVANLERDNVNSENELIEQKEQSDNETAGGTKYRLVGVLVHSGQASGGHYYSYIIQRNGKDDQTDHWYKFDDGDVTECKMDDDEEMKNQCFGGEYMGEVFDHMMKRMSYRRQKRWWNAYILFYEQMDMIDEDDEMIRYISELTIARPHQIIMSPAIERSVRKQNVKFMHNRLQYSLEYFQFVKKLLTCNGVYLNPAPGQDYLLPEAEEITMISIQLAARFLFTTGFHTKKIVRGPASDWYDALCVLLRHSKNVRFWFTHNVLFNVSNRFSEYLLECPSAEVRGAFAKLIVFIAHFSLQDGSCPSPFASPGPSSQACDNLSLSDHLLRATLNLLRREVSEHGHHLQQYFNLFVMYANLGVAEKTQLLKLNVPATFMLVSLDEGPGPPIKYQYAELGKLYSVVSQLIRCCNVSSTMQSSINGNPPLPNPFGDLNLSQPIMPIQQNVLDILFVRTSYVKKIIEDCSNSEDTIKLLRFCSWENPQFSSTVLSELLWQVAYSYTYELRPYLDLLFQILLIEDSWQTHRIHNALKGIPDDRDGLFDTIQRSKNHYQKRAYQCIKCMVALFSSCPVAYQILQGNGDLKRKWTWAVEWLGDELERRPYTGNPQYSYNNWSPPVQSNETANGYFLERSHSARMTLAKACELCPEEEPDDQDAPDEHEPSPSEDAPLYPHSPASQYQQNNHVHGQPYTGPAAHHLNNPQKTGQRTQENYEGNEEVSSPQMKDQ
UniProt P51784, sequence (P51784 whole entry): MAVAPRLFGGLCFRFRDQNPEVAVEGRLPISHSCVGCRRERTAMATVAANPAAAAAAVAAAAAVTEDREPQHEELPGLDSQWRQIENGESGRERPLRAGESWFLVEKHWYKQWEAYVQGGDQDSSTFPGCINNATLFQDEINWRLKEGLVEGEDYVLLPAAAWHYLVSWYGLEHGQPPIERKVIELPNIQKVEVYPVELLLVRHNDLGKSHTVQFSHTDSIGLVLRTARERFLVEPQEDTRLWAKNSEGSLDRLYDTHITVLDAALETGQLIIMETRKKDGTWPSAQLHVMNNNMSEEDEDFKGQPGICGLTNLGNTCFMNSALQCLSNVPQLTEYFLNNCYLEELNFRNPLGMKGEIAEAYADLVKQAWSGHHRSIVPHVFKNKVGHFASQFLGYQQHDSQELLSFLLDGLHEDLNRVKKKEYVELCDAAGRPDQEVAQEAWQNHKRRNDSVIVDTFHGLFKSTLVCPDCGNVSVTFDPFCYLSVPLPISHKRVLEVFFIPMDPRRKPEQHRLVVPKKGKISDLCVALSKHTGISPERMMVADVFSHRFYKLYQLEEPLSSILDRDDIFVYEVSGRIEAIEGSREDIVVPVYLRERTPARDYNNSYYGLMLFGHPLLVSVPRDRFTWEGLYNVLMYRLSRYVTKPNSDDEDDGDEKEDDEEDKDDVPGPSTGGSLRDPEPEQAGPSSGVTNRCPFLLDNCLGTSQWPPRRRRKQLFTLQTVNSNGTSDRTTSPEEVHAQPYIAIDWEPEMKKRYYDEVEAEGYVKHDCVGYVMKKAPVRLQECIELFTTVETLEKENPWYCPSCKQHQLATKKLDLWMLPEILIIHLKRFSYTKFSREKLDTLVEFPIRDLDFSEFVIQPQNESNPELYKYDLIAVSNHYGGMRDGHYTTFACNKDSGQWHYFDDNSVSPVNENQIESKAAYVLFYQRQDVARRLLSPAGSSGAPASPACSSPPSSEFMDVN

O=C(CCl)NCc1cccc(N2CCCC2=O)c1
inactive: [1] -0.272 | [2] 0.135 | [3] -0.0239 | [4] 0.0359 | [5] 0.0544 | [6] -0.351 | [7] 0.0802 | [8] -0.491 | [9] 0.144
